# Source: PubChem BioAssay (NCATS)
# Records with an inconclusive call do not appear. Entries that show only a call come without a potency. Active and inactive are the calls of the source. Unless noted, calls follow the shape of the dose curve; as a rule, active = well fitted curve in the direction sought with a large enough effect; inconclusive = small, poorly fitted or top-dose-only effect, or another doubt; inactive = no such curve, though single readings can be large; an effect the other way counts as inactive or inconclusive.
# Columns and labels:
# [1] = target: Luciferin 4-monooxygenase (Photinus pyralis) (UniProt P08659); assay: Primary firefly luciferase (FLuc) qHTS assay for identification of artifact compounds. (AID 1845220); also: nearly all actives have a fitted effect of over 60% in size; also: potency is read from the fitted curve at half-maximal effect
# Summary of the method: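 Titrated compounds were incubated 15 min at RT, protected from light, with luciferin and ATP at 10 uM; reaction started with 10 nM FLuc, luminescence imaged at 5 min, and concentration-response fitted by Hill equation.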
# [2] = Primary fluorescence-based thiol-reactive (MSTI) qHTS assay for identification of artifact compounds. (AID 1845221);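 also: thiol-reactive compounds lower the probe fluorescence signal; nearly all actives have a fitted effect of over 65% in size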
# Summary of the method: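 MSTI probe at 4 uM final in 2% DMSO/PBS pH 7.4; compounds, 1 h at room temperature in dark. Fluorescence Ex/Em 525/598 nm, normalised to Acetyl-MSTI and MSTI, fitted to 4-parameter Hill.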
# [3] = test system: Nanoluciferase (engineered Oplophorus gracilirostris luciferase); assay: Primary Nanoluciferase (NLuc) qHTS assay for identification of artifact compounds. (AID 1845222); also: potency is read from the fitted curve at half-maximal effect;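 as to activity, negative = inhibition: NLuc secreted into diluted conditioned medium of S16 cells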
# Summary of the method: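 qHTS format, against NLuc in S16 cell-conditioned medium. Nano-Glo substrate 1:100 was added after 15 min at room temperature. Luminescence was taken after a further 5 min.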
# [4] = Primary redox qHTS assay for identification of artifact compounds. (AID 1845223)
# Summary of the method: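 Redox-cycling detection via DTT (250 uM final) oxidation coupled to Amplex Red (25 uM)/HRP (250 mU/mL) in HBSS. 15 min preincubation plus 30 min after DTT, room temperature. Ex/Em 525/598 nm; 4-parameter Hill fit against DMSO and 10 uM DA3003.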
# [5] = qHTS drug screen for cell cycle checkpoint inhibitors in PARPi-resistant BRCA-mutant ovarian cancer cell lines. (AID 1963452; calls by dose curve); details: PEO1/OlaR viability, CellTiter-Glo luminescence, 96 h, stronger effect = lower value
# Summary of the method: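 PEO1, PEO4 and PEO1/OlaR ovarian cancer cells, 600 per well, exposed 96 h at 37C to a dilution series. Viability read by CellTiter-Glo luminescence, normalized to DMSO and empty wells; activity summarized as Z-AUC.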
# [6] = qHTS profiling for inhibitors of Plasmodium falciparum proliferation (AID 504749); also: potency is read from the fitted curve at half-maximal effect; as to all read-outs here: nearly all actives have a fitted effect of over 60% in size; details: P. falciparum in erythrocytes, SYBR Green DNA, 72 h; for activity, negative = inhibition: at 28.7 µM (top of the series)
# Summary of the method: (§1)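 SYBR Green fluorescence (ex 485 nm, em 535 nm) reports parasite DNA after 72 h compound exposure of infected red cells at 0.3% parasitemia, 2.5% hematocrit; signal normalized to 0.29 uM artemisinin and vehicle wells.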
# 3D7 = assay: as above; details: P. falciparum in erythrocytes, SYBR Green DNA, 72 h; series mostly up to 28.7 µM
# Summary of the method: as §1
# 7G8 = assay: as above; details: P. falciparum in erythrocytes, SYBR Green DNA, 72 h; series mostly up to 28.7 µM
# Summary of the method: as §1
# AA1029 = assay: as above; details: P. falciparum in erythrocytes, SYBR Green DNA, 72 h; series mostly up to 28.7 µM
# Summary of the method: as §1
# [7] = measured here: PEO1 parental Z-AUC
smiles,measurement,setting,value
O=C(O)CNC(=O)CNC(=O)CNC(=O)CSC(=O)c1ccccc1,Potency,[1],inactive
same,Potency,[2],inactive
same,Potency,[3],inactive
same,outcome,[4],inactive
O=C(NN1CCCC1)NS(=O)(=O)c1ccc(Cl)cc1,Potency,[1],inactive
same,Potency,[2],inactive
same,Potency,[3],inactive
same,outcome,[4],inactive
COc1cc(C(=O)OC(COCCC(C)C)CN2CCOCC2)cc(OC)c1OC (configuration not stated),Potency,[1],inactive
same,Potency,[2],inactive
same,Potency,[3],inactive
same,outcome,[4],inactive
CO/N=C(/C(=O)N[C@@H]1C(=O)N2C(C(=O)O)=C(Cn3nnc(C)n3)CS[C@H]12)c1csc(N)n1,Potency,[1],inactive
same,Potency,[2],inactive
same,Potency,[3],inactive
same,outcome,[4],inactive
CCN1C(=O)c2ccccc2C1Nc1ccc(OCCN2CCCCC2)cc1 (configuration not stated),Potency,[1],inactive
same,Potency,[2],inactive
same,Potency,[3],inactive
same,outcome,[4],inactive
O=C(O)Cc1ccccc1Oc1ccc(Cl)cc1Cl,Potency,[1],inactive
same,Potency,[2],inactive
same,outcome,[4],inactive
CN(C)c1cc2c(Nc3ccc4c(cnn4Cc4ccccc4)c3)ncnc2cn1,Potency,[1],inactive
same,Potency,[3],inactive
O=C1NC(c2cccc([N+](=O)[O-])c2)=CCN1c1ccccc1O,Potency,[1],inactive
same,Potency,[3],inactive
O=C1NC(=O)/C(=C/c2ccc3c(c2)OC(F)(F)O3)S1,Potency,[1],9.53 µM (active)
same,Potency,[2],inactive
same,Potency,[3],inactive
same,outcome,[4],inactive
same,Z-AUC,[5],-0.958 (inactive)
same,Z-AUC,[5]; [7],-0.173
same,Z-AUC,[5]; measured here: PEO4 Z-AUC,-0.926
CO[C@]1(NC(=O)CSC(F)F)C(=O)N2C(C(=O)O)=C(CSc3nnnn3CCO)CO[C@H]21,Potency,[1],inactive
same,Potency,[2],inactive
same,Potency,[3],inactive
same,outcome,[4],inactive
CCOC(=O)c1ccc(NC(=O)CN2CCCCC2)cc1,Potency,[1],inactive
same,Potency,[2],inactive
same,Potency,[3],inactive
same,outcome,[4],inactive
Cc1cccc(N(C)C(=S)Oc2ccc3c(c2)CCC3)c1,Potency,[1],inactive
same,Potency,[2],inactive
same,Potency,[3],inactive
same,outcome,[4],inactive
Cc1ccccc1C(=O)N1CC/C(=N\OS(=O)(=O)O)c2ccc(Cl)cc21,Potency,[1],inactive
same,Potency,[2],inactive
same,Potency,[3],26.9 µM (active)
same,outcome,[4],inactive
CC(C)N(CCC(=O)c1ccc2ccccc2c1)Cc1ccccc1,Potency,[1],inactive
same,Potency,[2],inactive
same,Potency,[3],1.2 µM (active)
same,outcome,[4],inactive
same,Z-AUC,[5],-1.4 (inactive)
same,Z-AUC,[5]; [7],-0.867
same,Z-AUC,[5]; measured here: PEO4 Z-AUC,-0.853
CCCN(CCC)C(=O)C(CCC(=O)OCCCN1CCN(CCOC(=O)Cc2c(C)n(C(=O)c3ccc(Cl)cc3)c3ccc(OC)cc23)CC1)NC(=O)c1ccccc1 (configuration not stated),Potency,[1],inactive
same,Potency,[2],inactive
same,Potency,[3],inactive
same,outcome,[4],inactive
C=CCOc1cc(Cl)ccc1C(=O)NCCN(CC)CC,Potency,[1],inactive
same,Potency,[2],inactive
same,Potency,[3],inactive
same,outcome,[4],inactive
CCOC(=O)Cn1cccc1-c1nc(-c2ccc(OC)cc2)c(-c2ccc(OC)cc2)s1,Potency,[1],inactive
same,Potency,[2],inactive
same,Potency,[3],inactive
same,outcome,[4],inactive
O=[N+]([O-])c1nccn1CO[C@@H](CO)[C@H](O)CO,Potency,[1],inactive
same,Potency,[2],inactive
same,Potency,[3],inactive
same,outcome,[4],inactive
CC1CN(c2cc3c(cc2F)c(=O)c(C(=O)O)cn3-c2ccc(F)cc2F)CCN1 (configuration not stated),Potency,[1],inactive
same,Potency,[2],inactive
same,Potency,[3],inactive
same,outcome,[4],inactive
CC(=O)O[C@@H]1C(=O)O[C@@H]2[C@H]1OC(=O)[C@@H]2OC(C)=O,Potency,[1],inactive
same,Potency,[2],inactive
same,Potency,[3],inactive
same,outcome,[4],inactive
CC1c2ccccc2CN1NC(=O)c1ccc(Cl)c(S(N)(=O)=O)c1 (configuration not stated),Potency,[1],inactive
same,Potency,[2],inactive
same,outcome,[4],inactive
same,Z-AUC,[5],1.28 (inactive)
same,Z-AUC,[5]; [7],0.911
same,Z-AUC,[5]; measured here: PEO4 Z-AUC,0.911
O=C(CCCCCCCCC#CI)Oc1ccccc1,Potency,[1],inactive
same,Potency,[2],inactive
same,outcome,[4],inactive
Nc1ncnc2n[nH]c(Nc3ccc(F)cc3)c12,Potency,[1],inactive
same,Potency,[3],inactive
same,outcome,[4],inactive
CCN(CC)CCOc1ccc(/C(=C(\Cl)c2ccccc2)c2ccccc2)cc1,Potency,[1],inactive
same,Potency,[2],inactive
same,Potency,[3],inactive
same,outcome,[4],inactive
same,Z-AUC,[5],-0.751 (inactive)
same,Z-AUC,[5]; [7],-0.39
same,Z-AUC,[5]; measured here: PEO4 Z-AUC,-0.613
CC(C)(C)c1nnc(NS(=O)(=O)c2ccccc2)s1,Potency,[1],inactive
same,Potency,[2],inactive
same,outcome,[4],inactive
O=C(O)C(=O)Nc1cccc(-c2nn[nH]n2)c1,Z-AUC,[5],0.0028 (inactive)
same,Z-AUC,[5]; [7],0.552
same,Z-AUC,[5]; measured here: PEO4 Z-AUC,0.459
CN1CC(=O)N2[C@H](c3ccc4c(c3)OCO4)c3[nH]c4ccccc4c3C[C@@H]2C1=O,Z-AUC,[5],0.983 (inactive)
same,Z-AUC,[5]; [7],0.823
same,Z-AUC,[5]; measured here: PEO4 Z-AUC,0.783
CCCCCCCCCCCCCCCC[N+](C)(C)Cc1ccccc1,Potency,[6]; parasite line A,1.26 µM (active)
same,Potency,[6]; parasite line B,5.62 µM (active)
same,Potency,3D7,3.98 µM (active)
same,Potency,7G8,3.16 µM (active)
same,Potency,AA1029,3.16 µM (active)
CN1CCCN(C(c2ccccc2)c2ccc(Cl)cc2)CC1 (configuration not stated),Potency,7G8,8.91 µM (active)
same,Potency,AA1029,7.94 µM (active)
CCCCCCCCCCCCCC[N+](C)(C)C,Potency,[6]; parasite line A,5.01 µM (active)
same,Potency,[6]; parasite line B,7.08 µM (active)
same,Potency,3D7,3.98 µM (active)
same,Potency,7G8,2.24 µM (active)
same,Potency,AA1029,4.47 µM (active)
Nc1ncnc2nc[nH]c12,"activity, negative = inhibition",[6]; parasite line A,-12.9% (inactive)
same,"activity, negative = inhibition",[6]; parasite line B,-6.26% (inactive)
same,Potency,3D7,inactive
same,Potency,7G8,inactive
same,Potency,AA1029,inactive
O=S(=O)(O)c1ccc2nc(-c3ccccc3)[nH]c2c1,"activity, negative = inhibition",[6]; parasite line A,7.74% (inactive)
same,"activity, negative = inhibition",[6]; parasite line B,3.12% (inactive)
same,Potency,3D7,inactive
same,Potency,7G8,inactive
same,Potency,AA1029,inactive
O=[N+]([O-])c1cncn1CCN1CCOCC1,Z-AUC,[5],1.32 (inactive)
same,Z-AUC,[5]; [7],1.34
same,Z-AUC,[5]; measured here: PEO4 Z-AUC,1.02
C[C@H]1C[C@@H]2[C@H]([C@@H](O)C[C@@]3(C)[C@H]2CC[C@]3(O)C(=O)CO)[C@@]2(C)C=CC(=O)C=C12,Z-AUC,[5],-1.46 (inactive)
same,Z-AUC,[5]; [7],-0.672
same,Z-AUC,[5]; measured here: PEO4 Z-AUC,-1.34
